# Test results published in publication PMC7826789 (International Journal of Molecular Sciences, 2021).
# Key:
# YSK1 = test system: T1, YSK1; conditions: Compound Concentration (nM):1000
# T1 construct: gene STK25
# YSK4 = test system: T2, YSK4; conditions: Compound Concentration (nM):1000
# T2 construct: gene MAP3K19
# ZAK = conditions: Compound Concentration (nM):1000
# ZAP70 = conditions: Compound Concentration (nM):1000
# p38-alpha = test system: T3, p38-alpha; conditions: Compound Concentration (nM):1000
# T3 construct: gene MAPK14
# p38-beta = test system: T4, p38-beta; conditions: Compound Concentration (nM):1000
# T4 construct: gene MAPK11
# p38-delta = test system: T5, p38-delta; conditions: Compound Concentration (nM):1000
# T5 construct: gene MAPK13
# p38-gamma = test system: T6, p38-gamma; conditions: Compound Concentration (nM):1000
# T6 construct: gene MAPK12
# 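Throughout, for Percent Control: KINOMEscan scanMAX binding as percent activity remaining versus control; lower means stronger binding.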
compound,measurement,setting,value
NS(=O)(=O)c1ccc(Nc2ncc(-c3ccccc3)o2)cc1 [GW572399X],Percent Control,YSK1,54%
same,Percent Control,YSK4,30%
same,Percent Control,ZAK,100%
same,Percent Control,ZAP70,100%
same,Percent Control,p38-alpha,100%
same,Percent Control,p38-beta,100%
same,Percent Control,p38-delta,100%
same,Percent Control,p38-gamma,100%
COc1cc(/C=N/Nc2ncnc3[nH]ncc23)ccc1O [GW578748X],Percent Control,YSK1,70%
same,Percent Control,YSK4,3.2%
same,Percent Control,ZAK,59%
same,Percent Control,ZAP70,76%
same,Percent Control,p38-alpha,100%
same,Percent Control,p38-beta,100%
same,Percent Control,p38-delta,100%
same,Percent Control,p38-gamma,69%
CN(C)c1cc2c(Nc3ccc4c(cnn4Cc4ccccc4)c3)ncnc2cn1 [GW282974X],Percent Control,YSK1,83%
same,Percent Control,YSK4,90%
same,Percent Control,ZAK,90%
same,Percent Control,ZAP70,83%
same,Percent Control,p38-alpha,100%
same,Percent Control,p38-beta,100%
same,Percent Control,p38-delta,99%
same,Percent Control,p38-gamma,100%
Cc1cccc(-c2nc(Nc3ccncc3)c3ccccc3n2)n1 [GW855857],Kinases covered,ACVR1B,ACVR1B
CNCc1ccc(-c2cc(-c3nc(-c4ccc(S(=O)(=O)C(C)C)cc4)cnc3N)on2)cc1 [VE-822],Kinases covered,ATM,ATM
same,Kinases covered,ATR,ATR
COc1cc(-c2cncc(-c3cnn(C4CCNCC4)c3)c2)cc(OC)c1OC [K05908],Kinases covered,ACVR1B,ACVR1B
same,Kinases covered,ACVR1,ACVR1
same,Kinases covered,ACVRL1,ACVRL1
COc1ccc(COc2ccc(Cc3cnc(N)nc3N)cc2OC)cc1 [GW632580X],Percent Control,YSK1,100%
same,Percent Control,YSK4,91%
same,Percent Control,ZAK,87%
same,Percent Control,ZAP70,97%
same,Percent Control,p38-alpha,100%
same,Percent Control,p38-beta,100%
same,Percent Control,p38-delta,85%
same,Percent Control,p38-gamma,89%
COc1cc2ncnc(Nc3ccc4c(cnn4Cc4ccccc4)c3)c2cc1OC.Cl [GW282449A],Percent Control,YSK1,89%
same,Percent Control,YSK4,98%
same,Percent Control,ZAK,100%
same,Percent Control,ZAP70,100%
same,Percent Control,p38-alpha,100%
same,Percent Control,p38-beta,100%
same,Percent Control,p38-delta,100%
same,Percent Control,p38-gamma,100%
CNC(=O)c1c(F)cccc1Nc1nc(Nc2cc3c(cc2OC)CCN3C(=O)CN(C)C)nc2[nH]ccc12 [GSK1838705],Kinases covered,ALK,ALK
CC(C)COC(=O)c1ccc2c(c1)/C(=C/Nc1ccc(S(N)(=O)=O)cc1)C(=O)N2 [GW416981X],Percent Control,YSK1,65%
same,Percent Control,YSK4,11%
same,Percent Control,ZAK,100%
same,Percent Control,ZAP70,100%
same,Percent Control,p38-alpha,100%
same,Percent Control,p38-beta,100%
same,Percent Control,p38-delta,100%
same,Percent Control,p38-gamma,100%
CN1C(=O)c2ccccc2N(C)c2nc(Nc3cnn(C4CCNCC4)c3)ncc21 [XMD-17-51],Kinases covered,ABL1,ABL1
same,Kinases covered,AURKA,AURKA
Cc1cccc(-c2cc(Nc3ccncc3)c3ccccc3n2)n1 [GSK223675],Kinases covered,ACVR1B,ACVR1B
CCc1ccc(Oc2nccc(-c3c(-c4ccc(F)cc4)ncn3C3CCNCC3)n2)cc1 [SB-242719],Percent Control,YSK1,100%
same,Percent Control,YSK4,94%
same,Percent Control,ZAK,84%
same,Percent Control,ZAP70,98%
same,Percent Control,p38-alpha,0.1%
same,Percent Control,p38-beta,3%
same,Percent Control,p38-delta,100%
same,Percent Control,p38-gamma,100%
CNS(=O)(=O)c1ccc(N(C)C)c(Nc2ncnc3cc(OC)c(OC)cc23)c1 [GSK114],Kinases covered,ACK1,ACK1
NS(=O)(=O)c1ccc(N/N=C2\C(=O)Nc3ccc(C(=O)NCc4ccncc4)cc32)cc1 [GW300657X],Percent Control,YSK1,76%
same,Percent Control,YSK4,2.4%
same,Percent Control,ZAK,100%
same,Percent Control,ZAP70,85%
same,Percent Control,p38-alpha,100%
same,Percent Control,p38-beta,100%
same,Percent Control,p38-delta,100%
same,Percent Control,p38-gamma,42%
CN1CCN(C(=O)c2ccc(NC(=O)Nc3ccc(N(C)c4ccnc(Nc5ccc(CS(C)(=O)=O)cc5)n4)cc3)cc2)CC1.Cl [GW830263A],Percent Control,YSK1,83%
same,Percent Control,YSK4,0%
same,Percent Control,ZAK,86%
same,Percent Control,ZAP70,65%
same,Percent Control,p38-alpha,83%
same,Percent Control,p38-beta,100%
same,Percent Control,p38-delta,100%
same,Percent Control,p38-gamma,100%
COc1ccccc1-c1cc(/C=C2\C(=O)Nc3ncc(Br)cc32)cc(Br)c1O [GW442130X],Percent Control,YSK1,99%
same,Percent Control,YSK4,98%
same,Percent Control,ZAK,100%
same,Percent Control,ZAP70,100%
same,Percent Control,p38-alpha,100%
same,Percent Control,p38-beta,92%
same,Percent Control,p38-delta,67%
same,Percent Control,p38-gamma,57%
same,Kinases covered,AURKA,AURKA
CCS(=O)(=O)c1ccc(OC)c(Nc2ncc(-c3cccc(F)c3)o2)c1 [GW621970X],Percent Control,YSK1,79%
same,Percent Control,YSK4,90%
same,Percent Control,ZAK,82%
same,Percent Control,ZAP70,86%
same,Percent Control,p38-alpha,100%
same,Percent Control,p38-beta,100%
same,Percent Control,p38-delta,100%
same,Percent Control,p38-gamma,100%
CCn1c(-c2nonc2N)nc2c(C#CC(C)(C)O)nc(OCCNC)cc21.Cl [GSK949675],Percent Control,YSK1,89%
same,Percent Control,YSK4,0%
same,Percent Control,ZAK,100%
same,Percent Control,ZAP70,100%
same,Percent Control,p38-alpha,100%
same,Percent Control,p38-beta,94%
same,Percent Control,p38-delta,100%
same,Percent Control,p38-gamma,84%
same,Kinases covered,AKT1,AKT1
same,Kinases covered,AKT2,AKT2
CC1=C(C(=O)Nc2ccc3[nH]ncc3c2)C(c2ccc3ccccc3c2)CC(=O)N1 (centres unmarked) [GSK270822A],Percent Control,YSK1,68%
same,Percent Control,YSK4,75%
same,Percent Control,ZAK,92%
same,Percent Control,ZAP70,99%
same,Percent Control,p38-alpha,100%
same,Percent Control,p38-beta,100%
same,Percent Control,p38-delta,94%
same,Percent Control,p38-gamma,100%
CS(=O)(=O)c1ccc(-c2cnc(N)c(C(=O)Nc3ccccc3)n2)cc1 [VE-821],Kinases covered,ATR,ATR
CCn1cc(-c2ccnc3[nH]c(-c4cccc(CN(C)C)c4)cc23)c(-c2ccc(NC(=O)N(C)C)cc2)n1 [GSK1070916],Kinases covered,AURKB,AURKB
O=C(NCCO)c1cccc(-c2cc(Nc3ccc(OC(F)(F)F)cc3)ncn2)c1 [GNF-5],Kinases covered,ABL1,ABL1
O=C1Nc2ccc(C(=O)c3ccco3)cc2C1=Cc1cc(Cl)c(O)c(Cl)c1 [GW406108X],Percent Control,YSK1,85%
same,Percent Control,YSK4,20%
same,Percent Control,ZAK,100%
same,Percent Control,ZAP70,100%
same,Percent Control,p38-alpha,93%
same,Percent Control,p38-beta,100%
same,Percent Control,p38-delta,100%
same,Percent Control,p38-gamma,44%
Cn1ccc2ncnc(Oc3ccc(Nc4nc5ccccc5[nH]4)cc3)c21 [TPKI-72],Kinases covered,AURKB,AURKB
C[C@@H](Oc1cc(-n2cnc3ccc(OC4CCN(C)CC4)cc32)sc1C(N)=O)c1ccccc1Cl [GSK579289A],Percent Control,YSK1,74%
same,Percent Control,YSK4,32%
same,Percent Control,ZAK,69%
same,Percent Control,ZAP70,93%
same,Percent Control,p38-alpha,100%
same,Percent Control,p38-beta,76%
same,Percent Control,p38-delta,100%
same,Percent Control,p38-gamma,81%
Nc1ncnc2occ(-c3ccc(NC(=O)Nc4cc(C(F)(F)F)ccc4F)cc3)c12 [GW770249X],Percent Control,YSK1,70%
same,Percent Control,YSK4,0.1%
same,Percent Control,ZAK,46%
same,Percent Control,ZAP70,86%
same,Percent Control,p38-alpha,85%
same,Percent Control,p38-beta,57%
same,Percent Control,p38-delta,4.8%
same,Percent Control,p38-gamma,18%
COc1ccc2c(-c3ccnc(Nc4cccc(OC(F)(F)F)c4)n3)cnn2n1 [GW810372X],Percent Control,YSK1,85%
same,Percent Control,YSK4,39%
same,Percent Control,ZAK,69%
same,Percent Control,ZAP70,86%
same,Percent Control,p38-alpha,100%
same,Percent Control,p38-beta,100%
same,Percent Control,p38-delta,100%
same,Percent Control,p38-gamma,77%
COc1ccc2[nH]c3c4[nH]c5ccc(OC)cc5c4c4c(c3c2c1)C(=O)NC4=O [GW296115X],Percent Control,YSK1,89%
same,Percent Control,YSK4,0%
same,Percent Control,ZAK,100%
same,Percent Control,ZAP70,76%
same,Percent Control,p38-alpha,87%
same,Percent Control,p38-beta,100%
same,Percent Control,p38-delta,86%
same,Percent Control,p38-gamma,70%
NS(=O)(=O)c1ccc(N/N=C2\C(=O)Nc3ccc(Cl)cc32)cc1 [GW280670X],Percent Control,YSK1,80%
same,Percent Control,YSK4,31%
same,Percent Control,ZAK,100%
same,Percent Control,ZAP70,100%
same,Percent Control,p38-alpha,100%
same,Percent Control,p38-beta,100%
same,Percent Control,p38-delta,100%
same,Percent Control,p38-gamma,100%
